Here are results for 40 molecules from PubChem BioAssay (NCATS).

Records with an inconclusive call do not appear. Values without a mark were called inactive. Calls follow the shape of the dose curve; as a rule, active = well fitted cell-killing curve with a large enough effect; inconclusive = small, poorly fitted or top-dose-only effect; inactive = flat fitted curve, though single readings scatter.
% is scaled to controls: 0 for no effect and ±100 for the full control effect.

The test can be described thus: Cell Viability - LYMP2-026 (AID 989).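 Also: cells exposed to compound for 24 h at 37 °C; nearly all actives have a fitted effect of over 50% in size.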 The settings on record: LYMP2-026 lymphoblastoid cell viability, qHTS; series mostly up to 92.2 µM; activity change, negative = cytotoxic: at the top concentration. An excerpt: NIH Chemical Genomics Center [NCGC]
NIH Molecular Libraries Screening Centers Network [MLSCN]
National Institutes of Environmental Health Sciences [NIEHS]
National Toxicology Program [NTP]
We have developed a 1536-well cell-based assay for quantitative high throughput screening (qHTS) against a number of cell lines to determine in vitro cytotoxicity of small molecules. This particular assay uses a human lymphoblastoid cell line (LYMP2-026) purchased from Coriell Institute for Medical Research.
NCGC Assay Protocol Summary:
The CellTiter-Glo luminescent cell viability assay (Promega) is a homogeneous method to measure the number of viable cells in culture. The end point readout of this assay is based on quantitation of intracellular ATP, an indicator of metabolic activity, using the luciferase reaction. Luciferase catalyzes the oxidation of beetle Luciferin to oxyluciferin and light in the presence of ATP. The luminescent signal is proportional to amount of ATP present.
Using the CellTiter-Glo luminescent cell viability assay, the amount of cellular ATP was measured in the lymphoblastoid cell line with complete culture medium following compound treatment for 24 hours. The assay was performed in opaque white Kalypsys 1536-well plates. In the screen, tetraoctylammonium bromide was used as positive control. Library compounds were measured for their ability to cause acute toxicity in the cell line, as reflected by a decrease in intracellular ATP levels, in a concentration-dependent manner. […] AC50 values were determined from concentration-response data modeled with the standard Hill equation.
qHTS protocol for CellTiter Glo lymphoblastoid cellular assay
[Step] [Parameter] [Value] [Description]
1. Reagent; 5 uL; 2500 lymphoblastoid cells/well
2. Time; 5 hr; 37 C incubation
4. Controls; 23 nL; Tetraoctylammonium bromide 6.4pM to 92 uM
5. Time; 24 hr; 37 C incubation
6. Reagent; 5 uL; CellTiter Glo reagent
7. Time; 30 min; Room Temperature
8. Detection; Luminescence; Viewlux plate reader
Keywords: cell viability, cytotoxicity, lymphoblastoid cell line, luminescence, NTPHTS, NTPHTS_NCGC, NIEHS, DSSTox, MLSMR, MLSCN, NIH Roadmap, qHTS, NCGC
Regarding `C/C(C=O)=C/c1ccccc1`, the “activity change, negative = cytotoxic” value is 0.928%. As for `CC(=O)CCc1ccccc1`, the “activity change, negative = cytotoxic” value is -4.74%. As for `Cc1ccccc1Br`, the “activity change, negative = cytotoxic” value is 1.87%.

With `CC(=O)OCCC(C)C`, the “activity change, negative = cytotoxic” value is 4.06%. As for `C=CC(=O)NC(C)C`, the figure is 4.9%. As for `CCCCN(CCO)CCCC`, the figure is 0.622%; as for `CC(C)C=O`, 7.32%.

For `CCOC(=O)C(C)C(C)=O` (stereo not given), the “activity change, negative = cytotoxic” value is -12.6%.

`CCN(CC)c1cccc(O)c1`: the “activity change, negative = cytotoxic” value was -1.04%.

Consider `CC(C)Cc1nccs1`, for which the “activity change, negative = cytotoxic” value is -0.83%.

Turning to `Cc1cccc2sc(N)nc12`, the “activity change, negative = cytotoxic” value was -12.6%. Turning to `Nc1c(Cl)cc(Cl)cc1Cl`, the “activity change, negative = cytotoxic” value was 3.31%.

As for `CC(=C/C=C/C(C)=C/C=C/C=C(C)/C=C/C=C(C)/C=C/C(=O)O)/C=C/C(=O)O`, the “activity change, negative = cytotoxic” value is -9.75%. As for `CC1CCC2CC1C2(C)C` (stereo not given), the figure is -1.43%.

With `CCNc1ccccc1`, the “activity change, negative = cytotoxic” value was -2.17%. With `O=[N+]([O-])c1ccccc1CCO`, the “activity change, negative = cytotoxic” value is -1.15%. As for `O=C(O)c1ccc(C(=O)O)cc1`, the figure is -6.36%; as for `Nc1cc([N+](=O)[O-])ccc1C(=O)O`, 4.14%.

Take `c1ccc2[nH]cnc2c1`: the “activity change, negative = cytotoxic” value was 6.3%. Consider `CCN(C(=O)N(CC)c1ccccc1)c1ccccc1`, for which the “activity change, negative = cytotoxic” value was -0.986%.

Take `O=Nc1ccc(NO)cc1`: the “activity change, negative = cytotoxic” value is -14.4%.

Regarding `Cc1ccc(C)o1`, the “activity change, negative = cytotoxic” value was -3.9%. In the case of `CNC(=O)c1ccccc1`, the “activity change, negative = cytotoxic” value is 0.779%. Take `CCC(C)(C)OC`: the “activity change, negative = cytotoxic” value was -6.84%. `Cc1cc(C)cc([N+](=O)[O-])c1`: the “activity change, negative = cytotoxic” value is 3.86%. As for `CCCOCC(C)OCC(C)O` (stereo not given), the figure is -2.44%; as for `Cc1cccc2cccnc12`, -1.63%.

Regarding `Cc1ccc(CO)cc1`, the “activity change, negative = cytotoxic” value was -5.16%. On to `Cc1c(N)cccc1N`, for which the “activity change, negative = cytotoxic” value is -5.27%. On to `O=C1OC(=O)c2cc([N+](=O)[O-])ccc21`, for which the “activity change, negative = cytotoxic” value was 10.1%. `O=C(O)CNC(=O)c1ccc([N+](=O)[O-])cc1`: the “activity change, negative = cytotoxic” value was 1.75%. In the case of `Nc1ccccc1S(=O)(=O)O` it was -15%; in that of `C=Cc1ccc(C=C)cc1`, -9.05%; in that of `O=c1[nH][nH]c(=O)c2cc([N+](=O)[O-])ccc12`, -4.02%.

For the molecule `O=C1NC(=O)c2cc([N+](=O)[O-])ccc21`, the “activity change, negative = cytotoxic” value is -0.824%.

As to `CCOCCOCC`, the “activity change, negative = cytotoxic” value was 3.45%.

With `O=C1CCCCC1`, the “activity change, negative = cytotoxic” value was -0.581%. In the case of `CCOc1ccc(NC(C)=O)cc1N` it was -0.873%; in that of `Nc1cccc(C(F)(F)F)c1`, 4.58%; in that of `O=CNc1ccccc1`, 3.43%.
